TDP1 cell CPT – growth inhibition of DT40 Tdp1-/-;hTDP1 cells with camptothecin (screen for TDP1 inhibitors) | chicken DT40 Tdp1-/-;hTDP1 cells + 20 nM CPT, ATP luminescence, 48 h | Potency, µM (series often up to 46.2 µM), hits mostly inhibitors | actives 12% (n = 420,000) | AID 686979; further: nearly all actives have a fitted effect of over 55% in size
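Chicken DT40 Tdp1-/- cells stably complemented with human TDP1 were seeded at 400 cells/well in medium containing 20 nM camptothecin, exposed to pin-transferred compounds, and grown at 37 °C for at least 48 hr. Viability was read as ATP luminescence.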
ELG1 repair inh – inhibitors of ELG1-dependent DNA repair in HEK293T cells; HEK293T ELG1-luciferase reporter, luminescence, 16 h; DNA damage induced by 5-fluorouridine; Potency, µM (titrated, usually from 46.1 µM), usual class: inhibitors; actives 2.3% (n = 330,000); AID 504467; further: nearly all actives have a fitted effect of over 55% in size
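Luminescence from the luciferase reporter, measured 30 min after ONE-Glo reagent at room temperature, was the read-out. Beforehand, 2,000 cells per well were exposed for 16 hr at 37 °C to 5-fluorouridine together with compound or vehicle.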
Gal4-VP16 FLuc – counter-screen for ROR gamma inhibitors: Gal4-VP16 reporter. Drosophila S2 Gal4-VP16 UAS-luciferase, luminescence, 20 h. Potency, µM (highest dose often 53.6 µM), actives largely listed as inhibitors. actives 3.5% (n = 310,000). AID 2546;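 further: Gal4-VP16 expression switched on by copper sulfate through the metallothionein promoter; nearly all actives have a fitted effect of over 50% in size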
TDP1 cell noCPT – qHTS for Inhibitors of human tyrosyl-DNA phosphodiesterase 1 (TDP1): qHTS in cells in absence of CPT; DT40 Tdp1-/- hTDP1 cells, no CPT, ATP luminescence, 48 h; Potency, µM (doses to about 46.2 µM), hits mostly inhibitors; actives 15% (n = 420,000); further: nearly all actives have a fitted effect of over 55% in size
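Camptothecin absent (DMSO only). Human TDP1-complemented DT40 knockout cells, 400 cells/well, 37 °C for minimum 48 hr; ATP measured via CellTiter-Glo, 30 min dark incubation, luminescence.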
RORg inh – ROR gamma (mouse) transcription inhibition; P51450; Drosophila S2 Gal4-RORgamma UAS-luciferase reporter, 20 h; Potency, µM (top dose mostly 53.6 µM), most hits filed as inhibitors; actives 5.4% (n = 310,000); further: nearly all actives have a fitted effect of over 60% in size
Target sequence (P51450 whole entry, looked up, the tested form may be a part): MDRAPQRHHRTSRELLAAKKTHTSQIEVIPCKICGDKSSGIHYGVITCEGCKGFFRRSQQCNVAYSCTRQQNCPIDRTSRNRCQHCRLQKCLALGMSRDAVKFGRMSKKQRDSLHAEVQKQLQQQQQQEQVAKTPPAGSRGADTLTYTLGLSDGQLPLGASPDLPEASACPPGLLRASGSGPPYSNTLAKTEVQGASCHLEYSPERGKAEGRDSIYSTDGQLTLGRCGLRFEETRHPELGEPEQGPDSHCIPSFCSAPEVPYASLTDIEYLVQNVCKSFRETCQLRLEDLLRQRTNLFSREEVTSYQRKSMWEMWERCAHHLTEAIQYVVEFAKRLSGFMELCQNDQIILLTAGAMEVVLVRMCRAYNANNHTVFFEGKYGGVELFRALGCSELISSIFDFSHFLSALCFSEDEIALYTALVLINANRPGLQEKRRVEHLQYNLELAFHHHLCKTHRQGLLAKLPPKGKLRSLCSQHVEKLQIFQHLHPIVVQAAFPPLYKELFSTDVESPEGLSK
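In this cell-based reporter format, copper sulfate (700 uM final) drives Gal4–ROR gamma fusion expression from a metallothionein promoter in Drosophila Schneider cells; compounds preincubated 1 hr, reporter read after 20 hr at ambient temperature.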
IL1B secr inh – inhibitors of inflammasome signaling (IL-1 beta secretion); THP-1 LPS/ATP IL-1B secretion, AlphaLISA, 16 h; active compounds read low; activity change, % at 57.5 µM; actives 4.7% (n = 360,000); AID 743279; in the data active means activity change below about -50%; inconclusive means mostly about -30% to -49%
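Secreted IL-1B measured by AlphaLISA bead assay after 16 h compound exposure of THP-1 cells; compounds (final up to 57.5 uM) added 1 h before LPS (250 ng/mL) and ATP (1.25 mM) stimulation; lower signal means less secretion.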
Numbers stand for hits; . = inactive; ? = inconclusive; / = no result shown; [ ] = another dose, or the depositor's remark. Compounds with a hit are over-represented: about 21% of the library has one in this group of screens. Unless noted, the call rests on the fitted dose curve; in most records, active means well fitted curve in the direction sought with a large enough effect; inconclusive means small, poorly fitted or top-dose-only effect, or another doubt; inactive means no such curve, though single readings can be large; an effect the other way counts as inactive or inconclusive.

SMILES | TDP1 cell CPT | ELG1 repair inh | Gal4-VP16 FLuc | TDP1 cell noCPT | RORg inh | IL1B secr inh
CCCCNC(=O)C1c2ccccc2OCC(=O)N1Cc1ccc2c(c1)OCO2 (stereo unspecified) | ? | / | / | ? | / | .
CCOC(=O)c1cc(C#N)c(SC)nc1-c1ccccc1 | ? | ? | . | ? | . | .
CCOC(=O)c1c(NC(=O)Cc2ccccc2)sc2c1CCN(C)C2 | ? | . | . | 13µM | . | ?
Cc1cnc(NC(=O)CSc2nnc(COc3c(C)cccc3C)o2)s1 | . | . | ? | . | 11.2µM | .
Cc1ccc(C)c(N2CCN(C(=O)c3ccc(N4CCOCC4)c([N+](=O)[O-])c3)CC2)c1 | ? | . | . | 16.4µM | . | -51.0
CCN(CC)C(=O)c1[nH]cnc1C(=O)NCC(=O)OC(C)(C)C | . | . | . | . | . | .
CC12CCC(=O)C=C1CCC1C2C(O)CC2(C)C(c3csc(N)n3)CCC12 (stereo unspecified) | 3.66µM | / | / | 3.26µM | / | .
Cc1ccc(NC(=O)c2oc3ccc(S(=O)(=O)N4CCCCCC4)cc3c2C)cc1Cl | . | / | / | . | / | /
Cc1cccn2c(=O)c3cc(C(=O)NCc4cccnc4)c(=N)n(CCCO)c3nc12 | . | / | / | . | / | /
COc1ccc(/C=N/NC(=O)Cn2nc([N+](=O)[O-])cc2C)c(OC)c1OC | . | . | . | . | . | .
CCc1ccc2c(c1)[C@H]1OCC[C@H]1[C@@H](c1cccs1)N2 | 13µM | . | . | 7.3µM | ? | .
CC(C1CC2CCC1C2)n1c(COc2ccccc2F)nnc1SCC(N)=O (stereo unspecified) | ? | . | ? | ? | . | .
Cc1cc(C)c(NC(=O)C(=O)NCC(c2cccnc2)N2CCN(Cc3ccccc3)CC2)c(C)c1 (stereo unspecified) | 11.6µM | / | / | 5.8µM | / | /
COc1ccc(C(C(=O)Nc2ccc(F)cc2)N(C(=O)Cn2nnc3ccccc32)C2CC2)cc1 (stereo unspecified) | . | ? | . | ? | . | -71.7
Cc1c(C(=O)Nc2ccc(S(=O)(=O)Nc3ncccn3)cc2)oc2ccc(Cl)cc12 | . | . | . | . | . | .
CC(O)CNc1nc2c(c(=O)n(Cc3ccc(Br)cc3)c(=O)n2C)n1C (stereo unspecified) | . | ? | . | ? | . | .
O=C(c1ccco1)N1CCN(c2ncnc3sc4c(c23)CCC4)CC1 | ? | 15µM | . | 20µM | .[10 µM] | .
O=C(Nc1ccnc(=O)[nH]1)c1sc2ccccc2c1Cl | 14.6µM | ? | . | . | . | .
O=C(O)c1cc(N2C(=O)CCC2=O)ccc1Cl | . | . | / | . | / | .
Cc1noc(C)c1COC(=O)c1cccc(S(=O)(=O)N2c3ccccc3CC2C)c1 (stereo unspecified) | ? | 18.4µM | . | ? | ? | .
COc1ccc(Cl)c(-c2cc(C(=O)Nc3ccc(F)cc3)[nH]n2)c1 | 15µM | / | / | 23µM | / | ?
Cc1ccccc1S(=O)(=O)N1C[C@H]2CON(C)[C@H]2C[C@H]1c1cccc(-c2ccc(C#N)cc2)c1 | 21µM | / | / | ? | / | .
CCOc1ccc(OCC(=O)Nc2ccc(N3CCCCC3)cc2)cc1 | . | . | . | . | . | .
COc1ccc(OC)c(C(O)c2nc3ccccc3n2C(C)C)c1 (stereo unspecified) | . | . | . | . | . | .
COc1ccc(NS(=O)(=O)c2ccc(O)c(NC(=O)c3cc4c(C)nn(-c5ccc(F)cc5)c4s3)c2)cc1 | . | . | 22.4µM | ? | ? | ?
O=C(O)c1cccc(NC2=Nc3cccc4cccc2c34)c1 | . | ? | . | . | . | .
Cc1ccc(Cl)cc1N1CCN(C(=O)c2cn(C)c3ccc(S(=O)(=O)N4CCC(C)CC4)cc3c2=O)CC1 | . | / | / | . | / | /
Cc1cc(=O)n2c3ccccc3n(CC(O)CN3CCN(Cc4ccccc4)CC3)c2c1C#N (stereo unspecified) | 12µM | ? | . | 12µM | . | .
CCCCn1c(N)c(N(CCOC)C(=O)COC(=O)COc2cc(C)ccc2Cl)c(=O)[nH]c1=O | . | . | / | . | / | .
